{"source": "PubChem BioAssay AID488890", "about": "(Southern Research Specialized Biocontainment Screening …, 2010)", "note": "Among all 320,000 compounds or so, about 1,300 (0.41%) were called active. Inconclusive results (about 3%) are left out. The rule behind the calls is not given here. Only a sample is shown. Results with a measured potency or affinity are listed apart."}
{"test": "growth inhibition of non-replicating M. tuberculosis (AID 488890);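 note: plate controls were DMSO cells for no effect and high antibiotic wells for full effect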", "conditions": "Mycobacterium tuberculosis non-replicating, at 25 µM, stronger effect = higher value", "units": {"inhibition": "%"}}
{"smiles": "FC(F)(F)c1cccc(CON=C2CCN(c3ncc(C(F)(F)F)cc3Cl)CC2)c1", "inhibition": -8.15}
{"smiles": "O=C(Nc1cc(Cl)ccc1Cl)c1ccco1", "inhibition": -1.55}
{"smiles": "O=C(Nc1cc(Cl)ccc1Cl)c1ccc(OC(=O)c2ccco2)cc1", "inhibition": 49.5}
{"smiles": "CN(Cc1ccc2c(c1)OCCO2)C(=O)CSc1ncnc2sccc12", "inhibition": 25.8}
{"smiles": "CCCc1cc(=O)[nH]c(SCC(=O)c2cc(C)n(CC(F)(F)F)c2C)n1", "inhibition": 6.27}
{"smiles": "COc1cccc(-n2ccnc2SCC(=O)Nc2ccccc2)c1", "inhibition": 2.78}
{"smiles": "O=C(N/N=C\\c1ccc(O)c([N+](=O)[O-])c1)C1COc2ccccc2O1", "note": "(stereo not drawn)", "inhibition": 57}
{"smiles": "Cn1cccc1/C=N\\NC(=O)C1COc2ccc(C(C)(C)C)cc2O1", "note": "(stereo not drawn)", "inhibition": 78.1}
{"smiles": "O=C(N/N=C/c1cccc([N+](=O)[O-])c1)C1COc2ccccc2O1", "note": "(stereo not drawn)", "inhibition": 29.6}
{"smiles": "O=C(N/N=C/c1c[nH]c2ccccc12)C1COc2ccccc2O1", "note": "(stereo not drawn)", "inhibition": 26.6}
{"smiles": "CC(C)(C)c1ccc2c(c1)OC(C(=O)N/N=C\\c1ccncc1)CO2", "note": "(stereo not drawn)", "inhibition": 10.4}
{"smiles": "C/C(=N\\NC(=O)C1COc2ccccc2O1)c1ccc(Cl)s1", "note": "(stereo not drawn)", "inhibition": 76}
{"smiles": "CC(C)(C)c1ccc2c(c1)OC(C(=O)N/N=C/c1ccc([N+](=O)[O-])o1)CO2", "note": "(stereo not drawn)", "inhibition": 77.1}
{"smiles": "O=C(N/N=C\\c1ccc(-c2ccc([N+](=O)[O-])cc2)o1)C1COc2ccccc2O1", "note": "(stereo not drawn)", "inhibition": 42.2}
{"smiles": "CC(C)CNS(=O)(=O)c1ccccc1C(=O)N1CCCCC1", "inhibition": 8.8}
{"smiles": "C/C(=C\\c1ccccc1)C(=O)N1CCN(c2cccc(C(F)(F)F)c2)CC1", "inhibition": 22.2}
{"smiles": "COc1ccc(N2CC(C)Cn3c2nc2c3c(=O)n(Cc3ccc(C)cc3)c(=O)n2C)c(OC)c1", "note": "(stereo not drawn)", "inhibition": 17.9}
{"smiles": "CCc1ccc(C(=O)NNC(=O)c2ccc3c(=O)n4c(nc3c2)CCC4)cc1", "inhibition": -9.87}
{"smiles": "Cc1cc(OC(C)C(=O)Nc2ccccc2C(=O)N2CCCC2)ccc1Cl", "note": "(stereo not drawn)", "inhibition": 4.49}
{"smiles": "O=C(/C=C/c1ccccc1)NCCc1ccccc1", "inhibition": 1.5}
{"smiles": "COc1ccc(N2CC(C(=O)OCC(=O)Nc3cccc(C)c3C)CC2=O)cc1", "note": "(stereo not drawn)", "inhibition": -1.13}
{"smiles": "Cn1c(N)c(C(=O)CNC2CCCCC2)c(=O)n(C)c1=O", "inhibition": -15.1}
{"smiles": "CCOC(=O)CNC(=O)CSc1nnc(C)c(=O)[nH]1", "inhibition": -4.04}
{"smiles": "Cc1cc(C)c(S(=O)(=O)c2ccccc2C)c(OCCN(C)C)n1", "inhibition": 6.46}
{"smiles": "O=C(N/N=C/c1ccco1)C1COc2ccccc2O1", "note": "(stereo not drawn)", "inhibition": 4.17}
{"smiles": "CN(C)c1ccc(/C=N/NC(=O)C2COc3ccccc3O2)o1", "note": "(stereo not drawn)", "inhibition": 1.59}
{"smiles": "CCCN1CCN(c2ccc([N+](=O)[O-])cc2C#N)CC1", "inhibition": 2.83}
{"smiles": "CC1CC(=O)C(C2c3ccccc3CCN2C(=O)CCl)C(=O)C1", "note": "(stereo not drawn)", "inhibition": 14.6}
{"smiles": "CN1CCCC(OC(=O)c2ccccc2Br)C1", "note": "(stereo not drawn)", "inhibition": -1.81}
{"smiles": "O=C1CC(N2CCN(c3ccccc3O)CC2)C(=O)N1Cc1ccccc1", "note": "(stereo not drawn)", "inhibition": 72}
{"smiles": "CCN1C(=O)CC(N2CCC(C(=O)N3CCCCCC3)CC2)C1=O", "note": "(stereo not drawn)", "inhibition": 77}
{"smiles": "O=C(CC1C(=O)NCCN1Cc1cccc(Oc2ccccc2)c1)NCCc1ccncc1", "note": "(stereo not drawn)", "inhibition": 12.8}
{"smiles": "Cc1cccc(NC(=O)c2c(O)c3ccccc3n(C)c2=O)c1", "inhibition": 13.4}
{"smiles": "COc1ccc(C(=O)OCC(=O)NC(=O)NC(C)C)cc1OC", "inhibition": -0.28}
{"smiles": "Cc1ccc(C(C)NC(=O)C2CCCO2)cc1C", "note": "(stereo not drawn)", "inhibition": 16.5}
{"smiles": "CC(NC(=O)C1CCCO1)c1ccccc1", "note": "(stereo not drawn)", "inhibition": 17.7}
{"smiles": "COc1cc2ccccc2cc1C(=O)N1CCCCC1", "inhibition": 12}
{"smiles": "COC(=O)C1=C(C)N(Cc2ccccc2)C(=NCc2cc(OC)c(OC)c(OC)c2)N[C@H]1c1cccc(F)c1", "inhibition": 65.1}
{"smiles": "COC(=O)C1=C(C)N(Cc2ccccc2)C(=NCc2ccc(OC)cc2)N[C@H]1c1cccc(F)c1", "inhibition": 79.1}
{"smiles": "C=CCn1c(O)c(/C=N/NC(=O)c2ccncc2)c(=O)[nH]c1=O", "inhibition": 58}
{"smiles": "COc1ccccc1C(=O)CC(=O)c1ccccc1", "inhibition": 52.4}
{"smiles": "Cc1nc2ccccc2c(=O)n1-c1cc([N+](=O)[O-])cc([N+](=O)[O-])c1", "inhibition": 19.9}
{"smiles": "Nc1c(-c2cccc([N+](=O)[O-])c2)nc2ccccn12", "inhibition": 6.84}
{"smiles": "O=c1c2ccccc2nc2ccccn12", "inhibition": -2.46}
{"smiles": "O=[N+]([O-])c1cnc2ccccc2c1", "inhibition": -10.7}
{"smiles": "CCCOc1ccc(-c2nc(C#N)c(N3CCN(C)CC3)o2)cc1", "inhibition": 30.2}
{"smiles": "CCOc1ccc(CCNC(=O)COC(=O)CCC(=O)c2cccs2)cc1OCC", "inhibition": 11.4}
{"smiles": "Cc1ccc(/C(=N\\S(=O)(=O)c2ccc(Br)cc2)Nc2ccccc2C)cc1", "inhibition": -11}
{"smiles": "COc1ccc(NC(=O)CSCC(=O)NC2(C)CCS(=O)(=O)C2)cc1", "note": "(stereo not drawn)", "inhibition": -8.31}
{"smiles": "CCn1ccnc1[C@@H]1C[C@H]2CN(Cc3ccccc3OC)C(=O)[C@]23CCCN13", "inhibition": 29.3}
{"smiles": "CCN(Cc1ccncc1)C(=S)Nc1ccccc1", "inhibition": -19.8}
{"smiles": "COc1cc(C=O)c(Cl)cc1OCC(N)=O", "inhibition": -0.64}
{"smiles": "CCOC(=O)C(C)Oc1ccsc1C(=O)OC", "note": "(stereo not drawn)", "inhibition": 53.8}
{"smiles": "O=C(Nc1ccccc1N1CCCC1)c1cccnc1Cl", "inhibition": 7.22}
{"smiles": "Cc1ccc(NC(=S)N2CCN(S(=O)(=O)c3ccccc3)CC2)cc1", "inhibition": -12.6}
{"smiles": "O=C(COc1ccc(F)cc1)N1CCCc2ccccc21", "inhibition": 74.6}
{"smiles": "Cc1ccc(OCC(=O)N2CCc3ccccc32)cc1", "inhibition": 43}
{"smiles": "CC(=O)NC(Cc1c[nH]c2ccccc12)C(=O)OCC(=O)Nc1cc(C)on1", "note": "(stereo not drawn)", "inhibition": -1.64}
{"smiles": "Cn1nnnc1Sc1ccc(C(=O)O)cc1[N+](=O)[O-]", "inhibition": -12.4}
{"smiles": "O=C(O)c1ccc(Sc2nnnn2-c2ccccc2)c([N+](=O)[O-])c1", "inhibition": 29.1}
{"smiles": "O=C(c1cc2n(n1)C(C(F)(F)F)CC(c1ccco1)N2)N1CCN(c2ccccn2)CC1", "note": "(stereo not drawn)", "inhibition": 8.02}
{"smiles": "CCN(Cc1ccccc1)c1ccc(/C=N/N2CCOCC2)cc1", "inhibition": 12.8}
{"smiles": "NC(N)=N/N=C/c1ccccc1", "inhibition": 13.1}
{"smiles": "O=C1c2ccccc2NC(c2ccco2)N1NS(=O)(=O)c1ccccc1", "note": "(stereo not drawn)", "inhibition": 1.96}
{"smiles": "O=[N+]([O-])c1ccc(Oc2ccc(-c3nnco3)cc2)c(Cl)c1", "inhibition": -9.83}
{"smiles": "O=C(CCc1nc(-c2ccccc2Cl)no1)NCc1ccco1", "inhibition": 43.2}
{"smiles": "CCNCCNc1ccc([N+](=O)[O-])c2cccnc12", "inhibition": 79.3}
{"smiles": "O=[N+]([O-])c1ccc(NCCO)c2ncccc12", "inhibition": 9.39}
{"smiles": "O=C(CCSc1ccccc1)N1CCN(c2ccccc2)CC1", "inhibition": 10.9}
{"smiles": "O=C(CCSc1ccccc1)N1CCOCC1", "inhibition": 14.3}
{"smiles": "O=C(CCSc1nnc(-c2ccc(O)cc2)o1)N1CCOCC1", "inhibition": 70.5}
{"smiles": "O=C(CCSc1nnc(-c2ccco2)o1)N1CCOCC1", "inhibition": 75.9}
{"smiles": "Cc1cc(OCC(=O)N[C@@H](Cc2c[nH]c3ccccc23)C(=O)O)c2c(C)c(C)c(=O)oc2c1", "inhibition": 5.84}
